# Results as given in paper PMC12136788.
# Whole data set: some 24,000 sequences, median “enrichment r” near 0.99, cut for the highest 2% near 3.7. The sample holds the highest values, similar sequences and a random draw of the others, so the mix is not that of the screen.
# T1: UNK ZnF1-3 (human, UniProt Q9C0B0 31-174)
# T1 sequence: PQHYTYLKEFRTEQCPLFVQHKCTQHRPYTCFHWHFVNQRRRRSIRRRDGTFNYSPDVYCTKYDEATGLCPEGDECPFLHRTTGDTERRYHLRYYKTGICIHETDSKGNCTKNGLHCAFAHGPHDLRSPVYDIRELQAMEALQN
# B1: 32740819_32743422_11525_CDS_ENSG00000115760_ENST00000421745|human|control|control (ssRNA)
# RNA: GGGAGUUCUACAGUCCGACGAUCCAGCAUCAACUGUAAAAAUAAUCUUCGUAUAAACCCUGAAAUGUUCCCAGAUGUUGGAAGGUUCCCUCUUUGAGGAGAUGUCUGAAAUAGUUCACAAAGAACCUGUGCCAUCAGCUUUUGCAACAGAGGAUUGAGCAUCA
# B2: chrX:71549762:71549763:+_ENSMUSG00000019087_ENSMUST00000019231|mus_mus|mus_mus_mus_hu_False|28_98 (ssRNA)
# RNA: GGGAGUUCUACAGUCCGACGAUCAAACCCGUGUACUCACUCUUAACAGCACAACAUCACCAGAAAACGAUAACGACAGCCAAGCAGGACAGACAGUUAAGUAGUACUUCCACACCUCCAAACUCAGGGAGCCCUAUAACCUUACAACAGAGGAUUGAGCAUCA
# B3: 112506700_112506820_3235_3pUTR_ENSMUSG00000032727_ENSMUST00000109272|mouse|control|control (ssRNA)
# RNA: GGGAGUUCUACAGUCCGACGAUCAAUAAAUACCCUCCCGUCCAGUCACUAGGACCACUACCUCCUACCUACUCUUCAGCACGACCUUGAAGCGACUCACACUUAUAAACAGCAACACAACUAGGAAAAUAAAAAAAAAAAUCACAACAGAGGAUUGAGCAUCA
# B4: chr2:140009677:140009678:+_ENSMUSG00000027384_ENSMUST00000044825|mus_mus|FALSE|FALSE (ssRNA)
# RNA: GGGAGUUCUACAGUCCGACGAUCGCUGCUAACCACCAGGUCAAACGUGUUUUCUUGGAAGGGAAGGAAUUCUUCAUCAGCUAAAAUAUUCACAGUAGGAAUAUCUGUUUCUAAAGAAUUUUUCAAAGCAUGCUCUGCAAUGUCCAACAGAGGAUUGAGCAUCA
# B5: chr1:32661602:32661603:+_ENSG00000084652_ENST00000373610|hu_hu|FALSE|FALSE (ssRNA)
# RNA: GGGAGUUCUACAGUCCGACGAUCCAGCAUCCCUCUUCCUUGGAAGGUCCUCAAUACAAACACUGUCAUGUGCAAAAAAAAAAGAAAAAGAAAAAAAAAAAAAAAGAAAAAGAAAUAAAGAAAAAAACACCUUCAGAAAUAAUCCAACAGAGGAUUGAGCAUCA
# B6: chrX:71549762:71549763:+_ENSMUSG00000019087_ENSMUST00000019231|mus_mus|mus_mus_mus_hu_False|28_88 (ssRNA)
# RNA: GGGAGUUCUACAGUCCGACGAUCAAACCCGUGUACUUCUUAUUGUUACAUCACCCCCACCAGAAAACGAUAACGACAGCCAAGCAGGACAGACAGUUAAGUAGUACUUCCACACCUCCAAACUCAGGGAGCCCUAUAACCUUACAACAGAGGAUUGAGCAUCA
# B7: chr3:41266445:41266446:+_ENSG00000168036_ENST00000349496|perfect_dup|FALSE|FALSE (ssRNA)
# RNA: GGGAGUUCUACAGUCCGACGAUCCAUAGCAGCUCGUACCCUCUGAGCUCGAGUCAUUGCAUACUGUCCAUCAAUAUCAGCUACUUGUUCUUGAGUGAAGGACUGAGAAAAUCCCUGUUCCCACUCAUACAGGACUUGGGAGGUCAACAGAGGAUUGAGCAUCA
# B8: chrX:140365796:140365797:-_ENSMUSG00000031285_ENSMUST00000033642|mus_mus|mus_mus_mus_hu_False|28_108 (ssRNA)
# RNA: GGGAGUUCUACAGUCCGACGAUCCUUCUCAUUACUUAGUGCCUGCAAGGUUCUGGUUCGGUAGAAGCUACAGUGGGCGCUGUGAGUGGGGCUAGGCAACCCAUUCAUCCGUGACCCUCGCAUGUUCCUGGAUGUCUUAUCUCUCAACAGAGGAUUGAGCAUCA
# B9: chr9:95013113:95013114:-_ENSG00000196305_ENST00000443024|hu_hu|hu_hu_hu_mus_False|68_98 (ssRNA)
# RNA: GGGAGUUCUACAGUCCGACGAUCCUCAGUCAGAAAGGGUGUGUAGGGGGCCAUCAGUCUGCACAGAGAAAGCAGAACACUGAACAGUGUCUCCAGAGCCAUGACACAGUCUUCCACCCCACUCUCACCCUUUAACCUCCUCCUCAACAGAGGAUUGAGCAUCA
# B10: 176631152_176631272_1200_CDS_ENSG00000165671_ENST00000439151|human|control|control (ssRNA)
# RNA: GGGAGUUCUACAGUCCGACGAUCUUUCUGUUUCCCUCUUCUCCUAAGGACAGGUAGCUCUUCGAAUUGAUGUCUGCCUUCAAACAUGACGAUUGCUUUUCCAGCCACCCAGGCUCUCUCAGAAGGAUCUCCAAAAGCCUCCACCAACAGAGGAUUGAGCAUCA
# B11: chr2:42509997:42509998:+_ENSG00000143924_ENST00000318522|hu_mus|hu_hu_hu_mus_True|38_108 (ssRNA)
# RNA: GGGAGUUCUACAGUCCGACGAUCUCGCUGAGUUCUCUCCUCAUAAUUAAACAGGACUACCACUGAGGCGAUAAAAUAAACUAUCUCCCCUGUGGGAAGAAGGUAAACAUUCGCUCUACAGUCCUUUCCUCGAUAACCGUAUACCAACAGAGGAUUGAGCAUCA
# B12: chr5:72798899:72798900:+_ENSG00000145741_ENST00000335895|hu_mus|motif|central (ssRNA)
# RNA: GGGAGUUCUACAGUCCGACGAUCGGGUGCUUUUCCAUCCACAGAUUGUUUGGGCAGAGCUUCAGCCAGUCUCCUUAAACGGGUCAGGCUGUCUGCACCAAGCUGGUUGAGGAUGCUGGGAAGCAUUUCUGUCAGCUGCUUUGUCAACAGAGGAUUGAGCAUCA
# B13: 160239608_160243617_1107_3pUTR_ENSG00000186432_ENST00000334256|human|control|control (ssRNA)
# RNA: GGGAGUUCUACAGUCCGACGAUCAGGAACUAUUCCAGAGUCUAUUACCAUCUGUAUUUGUUCAUUGCCAGCAUCAGUAAGGUAAGAGAGGGCCCAGACUGUGUCUACCAGUAUAUUUACAUCUGUGUGAUGAAUUAAAACACACAACAGAGGAUUGAGCAUCA
# B14: chrX:71099370:71099371:-_ENSMUSG00000031391_ENSMUST00000102871|mus_hu|FALSE|FALSE (ssRNA)
# RNA: GGGAGUUCUACAGUCCGACGAUCUUUAUUUUUCCUGGGAUGGGUUCAUCAAAGCUAAUUGCUAUCAAUCCUAGAAACCACCUAGGGACUCAGACAUCUGCCUACACACUAGUGGCGUAAAGGGAAGGACAGGGGUACAAACUUCAACAGAGGAUUGAGCAUCA
# Target: T1, UNK ZnF1-3
# Test: nsRBNS (natural sequence RNA bind-n-seq); RBNS binding buffer (assumed for nsRBNS): 25 mM Tris pH 7.5, 150 mM KCl, 3 mM MgCl2, 0.01% Triton X-100, 500 ug/ml BSA, 20 U/ml SUPERase-In, 4 C; UNK is unkempt and MSI1 is Musashi-1; names of the RNAs are library labels; protein concentration not given here; high values mean tight binding
row,Binder,binding signal [enrichment R]
1,B1,1.97
2,B2,1.72
3,B3,4.38
4,B4,1.19
5,B5,4.33
6,B6,1.85
7,B7,0.798
8,B8,0.752
9,B9,0.959
10,B10,0.923
11,B11,1.03
12,B12,0.508
13,B13,1.37
14,B14,0.995
